Screens (PubChem)
Sfp inh: Sfp phosphopantetheinyl transferase inhibition | Q9F4F7 | Biochemical Sfp PPTase activity, qHTS | Potency, µM, usual class: inhibitors | 310,000 compounds, 3.5% hits | AID 1490;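 also: the enzyme is Sfp with the accession as filed and its product quenches rhodamine fluorescence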
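Fluorescence-quenching assay: 15 nM Sfp-PPTase preincubated 15 min at room temperature with compound, then 5 uM rhodamine-CoA and 12.5 uM BHQ-2-labelled YbbR peptide added. Fluorescence (ex 525/em 598 nm) read at start and after 30 min; difference gives rate.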
JMJD2A Tudor: JMJD2A Tudor domain (human) inhibition; O75164; AlphaScreen JMJD2A-Tudor / H3K4me3 peptide binding; Potency, µM (titrated, usually from 114 µM), most hits filed as inhibitors; 390,000 compounds, 4.4% hits; also: nearly all actives have a fitted effect of over 50% in size
G9a inh: G9a (human) methyltransferase inhibition. 350,000 compounds, 8.8% hits. G9a H3K9 monomethylation, AlphaScreen, 2 h. Potency, µM (series often up to 102 µM), most hits filed as inhibitors; also: nearly all actives have a fitted effect of over 75% in size
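G9a (20 nM) preincubated 15 min RT with compounds, then 500 nM biotinylated H3K9 peptide and 20 uM SAM added; 2 h RT reaction. Monomethyl-H3K9 product detected by AlphaScreen with anti-H3K9me1 antibody, streptavidin donor and anti-rabbit IgG acceptor beads.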
HP1b binding inh: inhibitors of HP1-beta chromodomain binding to methylated histone tails; AlphaScreen HP1-beta / biotin-H3K9me3 peptide binding; Potency, µM (doses to about 114 µM), usual class: inhibitors; 390,000 compounds, 0.56% hits; AID 540317; also: nearly all actives have a fitted effect of over 70% in size
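AlphaScreen: HP1-beta (50 nM) preformed 30 min with biotin-H3(1-18)K9me3 peptide (50 nM) in PBS pH 7.4, 0.01% Tween-20. Compound added for 30 min at RT, then streptavidin donor/nickel chelate acceptor beads (10 ug/mL) for 30 min.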
BAZ2B block: BAZ2B (human) inhibition | 360,000 compounds, 4.4% hits | AlphaScreen BAZ2B-H3K14Ac peptide displacement | Potency, µM (highest dose often 114 µM), usual class: inhibitors | Q9UIF8; also: nearly all actives have a fitted effect of over 60% in size
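Compounds, titrated to a top concentration of 110 uM, were incubated 30 min at room temperature with preformed BAZ2B/acetyl-K14 H3 peptide complex (50 nM each). Proximity signal was measured by AlphaScreen after 20 min with beads.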
L3MBTL1 block: L3MBTL1 (human) inhibition. Q9Y468. AlphaScreen L3MBTL1–H3K9me1 peptide binding. AID 485360. 230,000 compounds, 0.66% hits. Potency, µM (titrated, usually from 57.1 µM), most hits filed as inhibitors; also: nearly all actives have a fitted effect of over 60% in size
Target sequence (Q9Y468 whole entry, looked up): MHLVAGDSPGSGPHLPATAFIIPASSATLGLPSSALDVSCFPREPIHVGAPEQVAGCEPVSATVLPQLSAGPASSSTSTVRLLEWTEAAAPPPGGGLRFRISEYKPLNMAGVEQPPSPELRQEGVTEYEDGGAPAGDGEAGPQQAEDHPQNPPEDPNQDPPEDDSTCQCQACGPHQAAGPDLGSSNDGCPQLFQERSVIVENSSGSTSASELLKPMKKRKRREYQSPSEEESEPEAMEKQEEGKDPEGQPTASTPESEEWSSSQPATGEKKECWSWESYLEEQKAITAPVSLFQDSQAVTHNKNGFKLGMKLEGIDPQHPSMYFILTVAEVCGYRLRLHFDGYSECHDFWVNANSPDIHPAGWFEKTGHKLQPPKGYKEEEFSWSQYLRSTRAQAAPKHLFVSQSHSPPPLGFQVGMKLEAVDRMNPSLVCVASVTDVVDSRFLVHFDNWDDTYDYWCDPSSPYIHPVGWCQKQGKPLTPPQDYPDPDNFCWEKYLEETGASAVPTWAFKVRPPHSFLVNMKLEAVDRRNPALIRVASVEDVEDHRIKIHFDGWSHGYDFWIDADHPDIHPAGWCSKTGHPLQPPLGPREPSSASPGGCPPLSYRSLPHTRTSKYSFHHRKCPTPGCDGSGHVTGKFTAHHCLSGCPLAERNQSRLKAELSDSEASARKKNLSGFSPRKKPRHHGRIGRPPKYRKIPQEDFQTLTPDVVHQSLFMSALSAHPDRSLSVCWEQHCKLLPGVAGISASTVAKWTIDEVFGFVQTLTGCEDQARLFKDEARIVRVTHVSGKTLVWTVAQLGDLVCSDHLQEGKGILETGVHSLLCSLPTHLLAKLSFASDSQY
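Read-out is AlphaScreen signal from streptavidin donor and nickel chelate acceptor beads (10 ug/mL final each) bridging L3MBTL1 (50 nM) and biotinylated K9-monomethylated H3(1-15) peptide (75 nM), after 30 min compound exposure at room temperature.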
Numbers stand for hits; – = inactive; ? = inconclusive; · = no result shown; [ ] = remark or other dose. Only some compounds are listed: those with a hit (about 12% of all), similar ones and a draw of the others. Calls follow the shape of the dose curve; as a rule, active = well fitted curve in the direction sought with a large enough effect; inconclusive = small, poorly fitted or top-dose-only effect, or another doubt; inactive = no such curve, though single readings can be large; an effect the other way counts as inactive or inconclusive.

SMILES	Sfp inh	JMJD2A Tudor	G9a inh	HP1b binding inh	BAZ2B block	L3MBTL1 block
COc1ccc(CNC(=O)C2CCN(S(=O)(=O)c3cccc(-c4noc(C)n4)c3)CC2)cc1	·	–	–	–	–	·
CCc1ccc(C2=C(C)C(N3CCC(C(=O)Nc4ccc(F)cc4)CC3)=NS2(=O)=O)cc1	·	?	–	?	–	·
O=C(OCC12CC3CC(CC(C3)C1)C2)c1ccc(NCc2cc(O)ccc2O)cc1	·	50.1µM	·	15.8µM	·	·
COc1ccc(CCNC(=O)c2ccc3c(c2)N(Cc2ccc(F)cc2)C(=O)c2ccccc2S3(=O)=O)cc1OC	·	–	–	–	–	·
CN(C)CCCN(Cc1cc2cc3c(cc2[nH]c1=O)OCO3)C(=S)Nc1cccc(Cl)c1	–	?	50µM	–	–	?
CC(CCc1ccco1)NC(=O)c1cc2c(-c3ccccc3F)nn(C)c2s1 (stereo unspecified)	45µM	–	89µM	–	–	·
Cc1ccc(CNC(=O)COC(=O)C2CCN(S(=O)(=O)c3cccs3)CC2)cc1	–	–	–	–	·	–
Cc1ccc(NS(=O)(=O)c2cc3c(cc2N2CCC2)NC(=O)CC3)cc1C	·	–	·	·	·	·
O=C(O)C(c1ccccc1)C(c1ccccc1)c1ccccc1 (stereo unspecified)	–	–	–	–	50µM	·
CC1CCc2c(nc3ncnn3c2NCCN(C)C)C1 (stereo unspecified)	–	56.2µM	3.98µM	–	–	·
C/C(N)=C(/C#N)C(=O)COC(=O)COc1ccc(Cl)cc1C	–	–	50µM	–	–	·
CC(=O)NS(=O)(=O)c1ccc(NC(=O)CCC(=O)Oc2ccc(C)cc2)cc1	–	–	–	–	–	·
CN(C)c1ccc(N=Cc2ccco2)cc1	44.7µM	28.2µM	10µM	15.8µM	–	?
COc1ccc(OC(=O)C(C)N2C(=O)c3ccccc3C2=O)cc1 (stereo unspecified)	–	–	–	–	–	–
Cn1c(=S)c2[nH]c(SCc3cccnc3)nc2n(C)c1=O	·	8.91µM	·	–	·	·
COc1cc(OC)cc(C(=O)NNC(=S)NC(=O)c2cccnc2)c1	–	–	28µM	–	–	·
NC(N)=N/N=C/c1ccc(OCc2ccccc2)cc1	–	–	?	–	–	–
Cc1ccccc1Nc1nnc(SCC(=O)Nc2ncc(C(F)(F)F)cc2Cl)s1	–	–	–	–	–	–
Cc1cc(C)cc(NC(=O)c2ccc3c(c2)nnn3C2CCCC2)c1	·	–	–	–	–	·
COc1ccc(NC(=O)NNC(=O)CCc2ccc(O)c(O)c2)cc1OC	–	28.2µM	–	?	–	·
Cc1cc(C)c(NC(=O)CN(C)CC(=O)Nc2cccc(S(=O)(=O)N(C)c3ccccc3)c2)c(C)c1	·	7.08µM	·	?	·	–
COC(=O)c1ccc(NC(=O)N2CCc3c([nH]c4ccccc34)C2c2ccc(C)cc2)cc1 (stereo unspecified)	·	?	–	–	?	·
COc1ccccc1-c1ccc2ncnc(N3CCNCC3)c2c1	–	·	–[0.501 µM]	·	·	·
Cc1ccc(CNC(=O)CCC2CCCN(C(=O)CCC(F)(F)F)C2)o1 (stereo unspecified)	?	–	50µM	–	–	–
CCN(CCO)Cc1cc(=O)oc2c(C)c(C)ccc12	–	–	50.1µM	–	–	–
SMILES	Sfp inh	JMJD2A Tudor	G9a inh	HP1b binding inh	BAZ2B block	L3MBTL1 block
CC(Nc1cc(N2CCN(S(C)(=O)=O)CC2)ccc1[N+](=O)[O-])c1ccccc1 (stereo unspecified)	–	–	–	–	–	–
N#CC1=C(N)NC(=S)C(C(N)=O)C1c1ccc(Cl)cc1Cl (stereo unspecified)	8.91µM	?	?	–	–	–
CCC1c2ccc(C)n2CCN1C(=O)Nc1cc(Cl)ccc1OC (stereo unspecified)	–	?	–	–	–	–[11.4 µM]
Cc1nc2ccccc2c(=O)n1/N=C/c1ccccc1	–	–	–[0.501 µM]	–	–	–
O=C(O)CCN1C(=O)/C(=C\c2ccc(OCc3ccccc3)c(OCc3ccccc3)c2)SC1=S	–	44.7µM	25.1µM	?	44.7µM	·
O=S(=O)(c1ccc(N2CCOCC2)cc1)N1CCOCC1	–	–	–	–	–	·
Cc1ccc(NC(=O)Nc2cccs2)cc1	18µM	–	?	–	?	–
Cc1cccc(N2CCN(C(c3ccccc3)c3nnc(-c4ccccc4Cl)o3)CC2)c1C (stereo unspecified)	·	–	–	–	–	·
CN(C)CCCN(C(=O)c1ccc(S(=O)(=O)N2CCCCCC2)cc1)c1nc2c(F)cccc2s1	–	–	·	–	?	·
Cn1c(=O)c2c(ncn2CCN(CCO)Cc2ccccc2)n(C)c1=O	–	–	39.8µM	–	–	–
Cc1nc2ccc(NC(=O)C3COc4ccccc4O3)cc2s1 (stereo unspecified)	–	–	–	–	–	·
CC(C)Oc1ccc(/C(O)=C2/C(=O)C(=O)N(CCCn3ccnc3)C2c2cccnc2)cc1 (stereo unspecified)	–	–	40µM	–	–	–
COC(=O)c1[nH]c2cccc(C)c2c1NC(=O)CN1CCN(C(=O)c2ccco2)CC1	–	–	–	–	·	–
c1ccc(N2CCN(c3ccccc3)C2c2cccnc2)cc1	–	?	?	–	?	–
N#Cc1ccsc1NC(=O)COc1ccc(-c2nnco2)cc1	–	–	40µM	–	–	–
COc1ccc(NC(=O)C2C3C=CC4(O3)C2C(=O)N(CCCN2CCCCC2)C4C(=O)NC2CCCC(C)C2C)cc1 (stereo unspecified)	–	–	45µM	–	–	·
Cc1ccc(C)c(S(=O)(=O)N2CCN(C(=O)c3ccc(N4CCCC4)c([N+](=O)[O-])c3)CC2)c1	–	?	32µM	–	?	·
COc1cc(CN2CCc3c([nH]c4ccccc34)C2)cc(OC)c1	–	7.9µM	32µM	?	35µM	–
O=C(NNC(=S)Nc1ccc(Br)cc1)c1ccccc1	–	–	–	–	–	·
Cc1cc(OCC(=O)N2CCN(c3cccc(Cl)c3)CC2)c2c(C)c(C)c(=O)oc2c1	39.8µM	–	–	–	–	·
CC(C)CCNC(=O)c1cnn2c(C(F)(F)F)cc(-c3ccco3)nc12	50.1µM	–	?	–	?	–
Cc1csc(NC(=O)CN2C(=O)c3ccccc3S2(=O)=O)n1	–	–	–	–	–	·
CSc1ccc(CCNC(=O)C2CCN(c3ncnc4c3nc3n4CCCCC3)CC2)cc1	·	–	–	–	–	·
COc1cccc(NC(=O)Cn2c(=O)n(CCCCC(=O)NCCc3ccccc3)c(=O)c3ccccc32)c1	·	–	–	–	–	·
COCCCNC(=S)N/N=C/c1ccc2ccccc2c1	–	–	50µM	–	?	–
CC(C)(C)C(=O)N1CCN(c2ccc([N+](=O)[O-])cc2Cl)CC1	·	–	·	–	·	·
CCOC(=O)CCCNC(=O)N1CCc2nc(-c3ccc(OC)cc3C)c3c(c2C1)CO[C@@H](c1ccccc1)C3	–	·	·	·	·	·
